Hits are enriched below; roughly 1.2% of the tested compounds scored in any of these assays.
RGS7-Gao reg = RGS7-Galphao binding modulators, primary screen, biochemical, multiplexed bead flow cytometry | Guanine nucleotide-binding protein G(o) subunit alpha (Homo sapiens), P09471 | actives lie on both sides | binding response (% of control), % at 10 µM | 220,000 tested, 0.35% active | AID 1439, 2008; in the data active = binding response below about 49% or above about 150%; inconclusive = no clear call, values can overlap the other calls; inactive = in between;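 note: fluorescent Galphao held in activated GDP-AlF4 state binding bead-coupled RGS7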
Target sequence (P09471 whole entry, looked up): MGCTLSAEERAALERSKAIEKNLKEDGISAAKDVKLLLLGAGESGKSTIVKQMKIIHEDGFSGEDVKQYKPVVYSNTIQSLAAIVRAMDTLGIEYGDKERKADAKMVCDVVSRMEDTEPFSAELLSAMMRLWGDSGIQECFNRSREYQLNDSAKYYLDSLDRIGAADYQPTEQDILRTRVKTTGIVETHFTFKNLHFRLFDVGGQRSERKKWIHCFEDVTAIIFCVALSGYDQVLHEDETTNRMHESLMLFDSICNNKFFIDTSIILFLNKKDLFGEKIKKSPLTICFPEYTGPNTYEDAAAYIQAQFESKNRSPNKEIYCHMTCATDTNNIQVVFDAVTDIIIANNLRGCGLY
RGS16-Gao = modulators of RGS16 binding to Galphao, primary screen, biochemical, human proteins, multiplexed bead flow cytometry | bead-based flow cytometry RGS16-Galphao binding, fluorescence; actives lie on both sides | AID 1441, 2008 | 220,000 tested, 0.38% active | binding response (% of control), % at 10 µM;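 note: Galphao activated by GDP with aluminum fluoride before binding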
RGS8-Gao reg = RGS8-Galphao binding modulators, primary screen, biochemical, multiplexed bead flow cytometry; actives lie on both sides; AID 1423, 2008; 220,000 tested, 0.34% active; Guanine nucleotide-binding protein G(o) subunit alpha (Homo sapiens), P09471; response (percent of control binding), % at 10 µM; in the data active = response below about 60% or above about 140%; inactive = in between;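 note: Galphao activated as the GDP aluminium fluoride complex binding bead-coupled RGS8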
RGS4-Gao reg = modulators of RGS4 binding to Galphao, primary screen, biochemical, multiplexed bead flow cytometry. 220,000 tested, 0.33% active. actives lie on both sides. Guanine nucleotide-binding protein G(o) subunit alpha (Homo sapiens), P09471. AID 1415, 2008. binding response (% of control), % at 10 µM; in the data active = binding response below about 49% or above about 150%; inactive = in between;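 note: fluorescent Galphao activated with aluminum fluoride binding bead-coupled RGS4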
GSH fluor = compound fluorescence on glutathione beads, profiling panel, artefact control, biophysical, 488/530 nm, flow cytometry; fluorescence (KMESF) at 10 µM; 190,000 tested, 0.25% active; AID 1776, 2009; GSH beads flow cytometry, compound fluorescence 488/530 nm; hits give high values; in the data active = fluorescence above about 89;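 note: glutathione beads carrying GST-tagged Bcl family fusion proteins plus one bare bead set; values are compound well signal with DMSO vehicle wells as background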
Avidin fluor = green autofluorescence of compounds with avidin beads – biophysical, 488/530 nm, flow cytometry, artefact control, profiling panel. compound fluorescence 488/530 nm; hits give high values. fluorescence (KMESF) at 10 µM. 220,000 tested, 0.38% active; in the data active = fluorescence above about 47
RGS-Gao = modulators of RGS–Galpha-o binding, primary screen, biochemical, multiplexed beads, flow cytometry, RGS4/7/8/16/19 | shares compounds with RGS16-Gao | RGS4–Galpha-o binding response, % at 10 µM | multiplexed bead flow cytometry | 1,600 tested, 99% active;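 note: fluorescently labeled Galpha-o bound to GDP with aluminium fluoride binding biotinylated RGS beads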
Avidin counter = disruption of biotin probe capture by avidin, counter-screen for RGS protein interaction modulators, biochemical, flow cytometry, bead-based; shares compounds with RGS16-Gao; streptavidin beads, fluorescein-biotin binding; inhibition, % at 10 µM; 1,700 tested, under 10 active;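 active = inhibition above 50%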;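 note: median green fluorescence of gated singlet beads compared with DMSO control wells; 0% = DMSO wells and 100% = complete loss of bead fluorescence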
RGS8-Gao single = RGS8-Galphao binding modulators, confirmation, biochemical, multiplexed bead flow cytometry, single concentration. 1,700 tested, 3% active. binding response (% of control), % at 10 µM. AID 1836, 2009. shares compounds with RGS16-Gao. bead-based flow cytometry RGS8-Galphao binding, fluorescence; actives lie on both sides; in the data active = binding response below about 72% or above about 130%; inactive = in between;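 note: Galphao activated as GDP AlF4 complex before binding bead RGS8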
RGS7-Gao single = RGS7-Galphao binding modulators, confirmation, biochemical, multiplexed bead flow cytometry, single concentration; shares compounds with RGS16-Gao; bead-based flow cytometry RGS7-Galphao binding; actives lie on both sides; response (percent of control binding), % at 10 µM; 1,700 tested, 7.8% active; AID 1837, 2009; in the data active = response below about 75% or above about 130%; inactive = in between;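 note: fluorescent Galphao activated with GDP and aluminum fluoride binding bead-coupled RGS7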
RGS16-Gao conf = modulators of RGS16-Galphao protein binding, confirmation, biochemical, single concentration, multiplexed bead flow cytometry; shares compounds with RGS16-Gao; bead-based flow cytometry; actives lie on both sides; 1,700 tested, 4% active; response (% of control binding), % at 10 µM; AID 1838, 2009; in the data active = response below about 74% or above about 130%; inactive = in between;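 note: Galphao activated as the GDP aluminium fluoride complex binding bead-coupled RGS16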
RGS4-Gao single = modulators of RGS4-Galphao protein binding, confirmation, biochemical, single concentration, multiplexed bead flow cytometry; actives lie on both sides; AID 1840, 2009; shares compounds with RGS16-Gao; binding response (% of control), % at 10 µM; 1,700 tested, 4% active; in the data active = binding response below about 74% or above about 130%; inactive = in between
RGS19-Gao conf = regulators of RGS19-Galphao binding, confirmation, biochemical, single point, multiplexed bead flow cytometry. shares compounds with RGS16-Gao. bead-based flow cytometry RGS19-Galphao binding; actives lie on both sides. response (percent of control binding), % at 10 µM. 1,700 tested, 5% active. AID 1841, 2009; in the data active = response below about 50% or above about 160%; inactive = in between;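 note: 100% = no compound control and 0% = blank background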
Target sequence (P09471 whole entry, looked up): as above
Target sequence (P49795 whole entry, looked up): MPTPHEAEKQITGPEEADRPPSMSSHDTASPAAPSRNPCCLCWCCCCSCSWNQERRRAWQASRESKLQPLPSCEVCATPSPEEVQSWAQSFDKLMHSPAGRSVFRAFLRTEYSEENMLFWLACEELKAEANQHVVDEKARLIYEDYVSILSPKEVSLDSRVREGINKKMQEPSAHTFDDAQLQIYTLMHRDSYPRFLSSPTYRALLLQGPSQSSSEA
* = called active by the depositor; [ ] = remark or other dose. Unless noted, the rule behind the calls is not given here.

Screening COc1ccc(C(=O)C2(C)N(O)C(C)C(c3cccs3)=[N+]2[O-])cc1 (configuration not stated) returned RGS7-Gao reg 96.5, RGS16-Gao 95.8, RGS8-Gao reg 102.7, RGS4-Gao reg 102.2, GSH fluor 28 and Avidin fluor 4.
COc1ccc(CCNC2CCCCC2)cc1OC was read as RGS7-Gao reg 94.8, RGS16-Gao 99.9, RGS8-Gao reg 99.0, RGS4-Gao reg 99.8, GSH fluor 18 and Avidin fluor 10.
Screening CCN1CCN(c2ccc([N+](=O)[O-])cc2C(=O)OC)CC1 returned RGS7-Gao reg 98.7, RGS16-Gao 107.1, RGS8-Gao reg 102.5, RGS4-Gao reg 100.8, GSH fluor 15 and Avidin fluor 13.
Screening OC(Cn1c2ccccc2c2ccccc21)C[n+]1cccc2ccccc21 (configuration not stated) returned RGS7-Gao reg 153.5*[activator], RGS16-Gao 101.9, RGS8-Gao reg 97.4, RGS4-Gao reg 122.7, GSH fluor 49, Avidin fluor 78*, RGS-Gao 122.7*, Avidin counter -1.8, RGS8-Gao single 102.4, RGS7-Gao single 141.1*[activator], RGS16-Gao conf 103.1, RGS4-Gao single 131.8*[activator] and RGS19-Gao conf 199.0*[activator].
CCC1(CC)C(=O)N(C)C(=O)NC1=NC was read as RGS7-Gao reg inconclusive, RGS16-Gao 204.1*[activator], RGS8-Gao reg 108.0, RGS4-Gao reg 195.9*[activator], Avidin fluor 95*, Avidin counter -0.2, RGS8-Gao single 97.7, RGS7-Gao single 98.2, RGS16-Gao conf 101.9, RGS4-Gao single 98.7 and RGS19-Gao conf 88.9.
NC(=O)CS(=O)C(c1ccccc1)c1ccccc1 (configuration not stated) was read as RGS7-Gao reg 110.5, RGS16-Gao 104.3, RGS8-Gao reg 103.4, RGS4-Gao reg 105.9, GSH fluor 66 and Avidin fluor 6.
`COC(=O)C(O)(c1ccc(NC(=O)NC2CCCCC2)cc1)C(F)(F)F` (configuration not stated) gave RGS7-Gao reg 157.2*[activator], RGS16-Gao 101.3, RGS8-Gao reg 101.2, RGS4-Gao reg 174.8*[activator], GSH fluor 19, Avidin fluor 83*, Avidin counter 1.3, RGS8-Gao single 97.2, RGS7-Gao single 58.6*, RGS16-Gao conf 77.9, RGS4-Gao single 73.1* and RGS19-Gao conf 57.5.
`COc1ccccc1Cn1c(SCC(=O)C(C)(C)C)nc2cc(C(=O)N3CCC4(CC3)OCCO4)ccc2c1=O` gave RGS7-Gao reg 96.6, RGS16-Gao 99.4, RGS8-Gao reg 101.5, RGS4-Gao reg 98.0, GSH fluor 26 and Avidin fluor 9.
`C=CCN1CC[C@]23c4c5ccc(O)c4O[C@H]2C(=O)CC[C@@]3(O)[C@H]1C5` gave RGS7-Gao reg 34.1*, RGS16-Gao 54.2, RGS8-Gao reg 57.0*, RGS4-Gao reg 47.8*, GSH fluor 14, Avidin fluor 5, Avidin counter -0.4, RGS8-Gao single 100.7, RGS7-Gao single 103.8, RGS16-Gao conf 101.2, RGS4-Gao single 100.4 and RGS19-Gao conf 107.4.
Screening COC(=O)C(O)(c1ccc(NC(=S)NC(=O)c2ccc(Cl)cc2Cl)cc1)C(F)(F)F (configuration not stated) returned RGS7-Gao reg 100.7, RGS16-Gao 99.5, RGS8-Gao reg 102.7, RGS4-Gao reg 102.2, GSH fluor 9 and Avidin fluor 14.
For O=C(Nc1ccccc1)c1cc([N+](=O)[O-])ccc1N1CCNCC1 the results were RGS7-Gao reg inconclusive, RGS16-Gao 95.7, RGS8-Gao reg 59.5*, RGS4-Gao reg 89.5, GSH fluor 12, Avidin fluor 5, RGS-Gao 89.5*, Avidin counter -1.9, RGS8-Gao single 104.5, RGS7-Gao single 100.6, RGS16-Gao conf 104.9, RGS4-Gao single 104.0 and RGS19-Gao conf 92.7.
For CCOCCCNC(=O)CN1C2CCC1CC(O)(c1ccc(OC)cc1)C2 (configuration not stated) the results were RGS7-Gao reg 102.7, RGS16-Gao 116.5, RGS8-Gao reg 103.2, RGS4-Gao reg 103.6, GSH fluor 40 and Avidin fluor 5.
CC1C(c2cccs2)=[N+]([O-])C(C)(C(=O)c2cccs2)N1O (configuration not stated) was read as RGS7-Gao reg 158.7*[activator], RGS16-Gao 160.3, RGS8-Gao reg 146.6*[activator], RGS4-Gao reg 156.7*[activator], GSH fluor 10, Avidin fluor 4, Avidin counter 0.3, RGS8-Gao single 99.1, RGS7-Gao single 93.5, RGS16-Gao conf 95.5, RGS4-Gao single 96.9 and RGS19-Gao conf 77.2.

Screening results as filed in PubChem.
